Assay [1] relates to Epidermal growth factor receptor (Homo sapiens), P00533 [T790M]. The following applies: at 1 µM.
Assay [2] has as its system Epidermal growth factor receptor (Homo sapiens), P00533 [L858R,T790M]. The following applies: at 0.1 µM.
Assay [3] shares this test system. The following applies: at 1 µM.
Assay [4] addresses Ephrin type-A receptor 2 (Homo sapiens) (UniProt P29317). The note with it: at 0.1 µM.
The target is the same in assay [5]. The note with it: at 1 µM.
Assay [6] deals with T1, Ephrin type-A receptor 3 (Homo sapiens) (UniProt P29320).
T1 sequence (whole entry): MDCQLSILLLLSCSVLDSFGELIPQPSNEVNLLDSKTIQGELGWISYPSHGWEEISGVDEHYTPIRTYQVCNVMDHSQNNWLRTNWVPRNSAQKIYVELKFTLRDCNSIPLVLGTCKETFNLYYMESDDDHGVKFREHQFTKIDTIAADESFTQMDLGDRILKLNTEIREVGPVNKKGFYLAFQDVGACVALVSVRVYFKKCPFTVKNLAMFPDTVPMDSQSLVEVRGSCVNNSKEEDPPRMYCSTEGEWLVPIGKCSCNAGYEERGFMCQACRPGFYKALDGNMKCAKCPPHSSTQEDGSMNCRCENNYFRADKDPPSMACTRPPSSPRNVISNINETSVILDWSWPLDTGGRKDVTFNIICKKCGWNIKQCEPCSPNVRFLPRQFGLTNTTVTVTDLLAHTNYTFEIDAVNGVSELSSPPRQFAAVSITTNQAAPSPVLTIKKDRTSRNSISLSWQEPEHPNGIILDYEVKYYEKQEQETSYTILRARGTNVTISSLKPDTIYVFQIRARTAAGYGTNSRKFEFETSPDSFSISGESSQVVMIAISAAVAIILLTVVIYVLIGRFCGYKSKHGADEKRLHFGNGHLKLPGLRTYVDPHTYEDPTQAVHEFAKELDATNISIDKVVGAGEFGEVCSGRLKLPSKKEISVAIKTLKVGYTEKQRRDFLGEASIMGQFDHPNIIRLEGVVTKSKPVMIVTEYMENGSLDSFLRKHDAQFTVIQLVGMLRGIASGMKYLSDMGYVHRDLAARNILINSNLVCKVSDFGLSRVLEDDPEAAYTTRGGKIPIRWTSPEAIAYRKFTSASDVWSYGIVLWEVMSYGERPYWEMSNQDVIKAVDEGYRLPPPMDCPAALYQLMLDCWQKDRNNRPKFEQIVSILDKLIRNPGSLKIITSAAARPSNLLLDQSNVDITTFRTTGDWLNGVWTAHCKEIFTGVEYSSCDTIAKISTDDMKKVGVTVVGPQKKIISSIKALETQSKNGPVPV
The note with it: at 0.1 µM.

The target in assay [7] is T1, Ephrin type-A receptor 3 (Homo sapiens). The following applies: at 1 µM.
In assay [8] the target is Ephrin type-A receptor 4 (Homo sapiens) (UniProt P54764). The following applies: at 0.1 µM.
For assay [9] the target is unchanged. The note with it: at 1 µM.
The target in assay [10] is T2, Ephrin type-B receptor 2 (Homo sapiens) (UniProt P29323).
T2 sequence (whole entry): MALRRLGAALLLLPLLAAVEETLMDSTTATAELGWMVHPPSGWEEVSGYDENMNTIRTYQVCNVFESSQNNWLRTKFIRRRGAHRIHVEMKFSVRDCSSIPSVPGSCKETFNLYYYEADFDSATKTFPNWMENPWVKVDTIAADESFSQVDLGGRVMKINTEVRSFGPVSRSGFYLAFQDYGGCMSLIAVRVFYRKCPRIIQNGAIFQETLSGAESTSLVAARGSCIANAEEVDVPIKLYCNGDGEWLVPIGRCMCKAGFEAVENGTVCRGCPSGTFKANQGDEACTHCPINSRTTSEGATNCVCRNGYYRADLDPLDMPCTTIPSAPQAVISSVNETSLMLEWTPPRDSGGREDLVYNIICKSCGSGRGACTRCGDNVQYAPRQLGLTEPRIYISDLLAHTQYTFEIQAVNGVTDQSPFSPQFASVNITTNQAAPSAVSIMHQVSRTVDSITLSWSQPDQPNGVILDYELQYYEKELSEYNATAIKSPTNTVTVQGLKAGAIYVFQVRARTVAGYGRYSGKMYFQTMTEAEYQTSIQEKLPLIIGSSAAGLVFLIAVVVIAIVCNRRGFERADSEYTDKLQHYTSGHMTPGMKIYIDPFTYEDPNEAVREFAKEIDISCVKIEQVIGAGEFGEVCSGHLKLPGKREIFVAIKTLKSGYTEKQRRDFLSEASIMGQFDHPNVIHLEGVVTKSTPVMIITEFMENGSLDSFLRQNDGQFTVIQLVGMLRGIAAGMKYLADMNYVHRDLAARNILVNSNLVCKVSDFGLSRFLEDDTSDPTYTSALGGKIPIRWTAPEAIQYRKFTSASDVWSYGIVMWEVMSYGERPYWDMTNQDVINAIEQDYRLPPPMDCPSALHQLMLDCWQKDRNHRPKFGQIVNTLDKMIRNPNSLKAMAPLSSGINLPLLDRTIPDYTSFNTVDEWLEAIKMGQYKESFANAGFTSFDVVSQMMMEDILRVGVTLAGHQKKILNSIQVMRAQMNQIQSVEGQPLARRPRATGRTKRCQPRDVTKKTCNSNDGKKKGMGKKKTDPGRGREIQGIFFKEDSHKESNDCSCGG
The note with it: at 0.1 µM.

Assay [11] concerns the target T2, Ephrin type-B receptor 2 (Homo sapiens). The following applies: at 1 µM.
In assay [12] the target is T3, Ephrin type-B receptor 3 (Homo sapiens) (UniProt P54753).
T3 sequence (whole entry): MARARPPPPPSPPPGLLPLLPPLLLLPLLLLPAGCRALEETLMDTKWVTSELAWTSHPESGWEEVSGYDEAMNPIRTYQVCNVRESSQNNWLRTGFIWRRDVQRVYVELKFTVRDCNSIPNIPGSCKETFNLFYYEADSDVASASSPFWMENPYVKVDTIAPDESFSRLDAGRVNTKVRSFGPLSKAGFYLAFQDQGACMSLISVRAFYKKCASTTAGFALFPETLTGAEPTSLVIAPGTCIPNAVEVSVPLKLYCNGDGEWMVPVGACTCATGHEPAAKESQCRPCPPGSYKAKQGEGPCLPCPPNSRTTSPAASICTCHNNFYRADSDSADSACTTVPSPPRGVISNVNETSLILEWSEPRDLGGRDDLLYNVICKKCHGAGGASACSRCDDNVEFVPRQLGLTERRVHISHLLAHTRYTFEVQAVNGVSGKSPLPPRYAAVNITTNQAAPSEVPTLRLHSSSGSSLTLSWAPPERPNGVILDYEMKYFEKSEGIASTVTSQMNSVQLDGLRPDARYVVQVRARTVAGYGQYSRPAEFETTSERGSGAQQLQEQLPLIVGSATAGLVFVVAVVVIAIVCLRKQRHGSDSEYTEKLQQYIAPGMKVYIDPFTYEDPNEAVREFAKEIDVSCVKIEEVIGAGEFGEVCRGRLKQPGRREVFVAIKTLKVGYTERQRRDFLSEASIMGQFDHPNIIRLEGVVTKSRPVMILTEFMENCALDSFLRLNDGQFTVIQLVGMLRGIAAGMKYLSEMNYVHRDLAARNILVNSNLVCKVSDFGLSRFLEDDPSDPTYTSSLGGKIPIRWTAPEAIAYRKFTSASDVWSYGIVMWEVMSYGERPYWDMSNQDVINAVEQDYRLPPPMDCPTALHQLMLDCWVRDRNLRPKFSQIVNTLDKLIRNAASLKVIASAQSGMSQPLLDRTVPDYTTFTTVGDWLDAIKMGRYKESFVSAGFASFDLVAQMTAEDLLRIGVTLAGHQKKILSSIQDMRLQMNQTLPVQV
The following applies: at 0.1 µM.

The target in assay [13] is T3, Ephrin type-B receptor 3 (Homo sapiens). The following applies: at 1 µM.
Assay [14] concerns the target T4, Ephrin type-B receptor 4 (Homo sapiens) (UniProt P54760).
T4 sequence (whole entry): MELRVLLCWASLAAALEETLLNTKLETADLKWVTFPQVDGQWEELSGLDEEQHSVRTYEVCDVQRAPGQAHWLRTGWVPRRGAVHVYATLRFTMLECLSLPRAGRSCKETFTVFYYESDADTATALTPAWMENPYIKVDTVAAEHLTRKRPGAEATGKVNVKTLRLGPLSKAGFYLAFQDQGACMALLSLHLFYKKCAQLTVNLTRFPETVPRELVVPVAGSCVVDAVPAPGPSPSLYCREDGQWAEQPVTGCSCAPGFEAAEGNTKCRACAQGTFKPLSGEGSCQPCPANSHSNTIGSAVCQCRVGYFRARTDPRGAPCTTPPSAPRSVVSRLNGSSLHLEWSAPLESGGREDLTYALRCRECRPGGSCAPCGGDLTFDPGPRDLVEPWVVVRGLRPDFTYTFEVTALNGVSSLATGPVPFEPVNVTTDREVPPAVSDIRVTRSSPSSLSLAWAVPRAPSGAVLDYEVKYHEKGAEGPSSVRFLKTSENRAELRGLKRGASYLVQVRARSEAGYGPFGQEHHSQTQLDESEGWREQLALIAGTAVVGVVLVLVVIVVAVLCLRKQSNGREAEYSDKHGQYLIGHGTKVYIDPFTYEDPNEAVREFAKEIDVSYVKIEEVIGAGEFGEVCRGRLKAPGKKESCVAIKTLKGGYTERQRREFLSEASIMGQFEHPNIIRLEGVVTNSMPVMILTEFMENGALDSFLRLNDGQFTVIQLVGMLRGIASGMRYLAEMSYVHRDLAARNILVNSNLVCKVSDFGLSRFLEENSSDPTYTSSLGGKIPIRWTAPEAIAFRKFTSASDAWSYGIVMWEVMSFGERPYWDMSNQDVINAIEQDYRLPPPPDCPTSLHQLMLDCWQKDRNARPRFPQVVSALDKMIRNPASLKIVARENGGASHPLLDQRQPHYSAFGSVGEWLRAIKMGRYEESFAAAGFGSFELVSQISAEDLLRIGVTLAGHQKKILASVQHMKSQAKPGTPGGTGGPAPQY
The following applies: at 0.1 µM.

The target of assay [15] is T4, Ephrin type-B receptor 4 (Homo sapiens). The following applies: at 1 µM.
In assay [16] the target is Receptor tyrosine-protein kinase erbB-2 (Homo sapiens) (UniProt P04626). The note with it: at 0.1 µM.
Assay [17] shares this target. The note with it: at 1 µM.
Assay [18] deals with Receptor tyrosine-protein kinase erbB-4 (Homo sapiens) (UniProt Q15303). The following applies: at 0.1 µM.
Assay [19] has the same target. The note with it: at 1 µM.
Assay [20] has as its target Tyrosine-protein kinase Fer (Homo sapiens) (UniProt P16591). The note with it: at 0.1 µM.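 Also: reported figures are averaged percent inhibition of FER.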

One may read the inhibition as the relative decrease from the control value, in per cent.

Chain of Ephrin type-A receptor 2 (Homo sapiens) (P29317 whole entry): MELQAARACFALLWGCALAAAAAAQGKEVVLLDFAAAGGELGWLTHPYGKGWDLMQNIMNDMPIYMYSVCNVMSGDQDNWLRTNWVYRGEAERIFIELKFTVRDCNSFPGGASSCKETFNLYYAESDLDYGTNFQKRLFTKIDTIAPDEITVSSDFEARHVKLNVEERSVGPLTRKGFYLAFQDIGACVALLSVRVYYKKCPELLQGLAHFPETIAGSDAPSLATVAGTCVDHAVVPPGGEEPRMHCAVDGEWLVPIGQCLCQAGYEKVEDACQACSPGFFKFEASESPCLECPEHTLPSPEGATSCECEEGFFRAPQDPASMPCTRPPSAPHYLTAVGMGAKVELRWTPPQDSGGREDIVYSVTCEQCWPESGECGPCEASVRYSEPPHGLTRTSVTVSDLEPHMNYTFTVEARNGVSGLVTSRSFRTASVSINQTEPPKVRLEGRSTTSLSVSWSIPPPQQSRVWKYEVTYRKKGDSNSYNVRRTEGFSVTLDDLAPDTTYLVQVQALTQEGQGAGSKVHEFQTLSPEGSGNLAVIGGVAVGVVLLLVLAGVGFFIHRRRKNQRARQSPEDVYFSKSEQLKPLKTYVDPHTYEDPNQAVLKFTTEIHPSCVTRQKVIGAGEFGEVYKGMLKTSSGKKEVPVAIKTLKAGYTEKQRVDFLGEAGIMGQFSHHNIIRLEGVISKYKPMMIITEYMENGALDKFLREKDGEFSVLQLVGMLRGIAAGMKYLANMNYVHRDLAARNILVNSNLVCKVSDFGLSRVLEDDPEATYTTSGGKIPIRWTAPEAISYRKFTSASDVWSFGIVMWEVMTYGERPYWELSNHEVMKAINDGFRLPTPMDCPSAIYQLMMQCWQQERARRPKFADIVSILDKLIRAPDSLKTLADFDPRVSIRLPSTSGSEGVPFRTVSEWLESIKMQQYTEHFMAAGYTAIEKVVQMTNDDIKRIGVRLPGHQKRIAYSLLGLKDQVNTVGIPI
Chain of Epidermal growth factor receptor (Homo sapiens), P00533 [L858R,T790M] (P00533 whole entry T790M/L858R, looked up): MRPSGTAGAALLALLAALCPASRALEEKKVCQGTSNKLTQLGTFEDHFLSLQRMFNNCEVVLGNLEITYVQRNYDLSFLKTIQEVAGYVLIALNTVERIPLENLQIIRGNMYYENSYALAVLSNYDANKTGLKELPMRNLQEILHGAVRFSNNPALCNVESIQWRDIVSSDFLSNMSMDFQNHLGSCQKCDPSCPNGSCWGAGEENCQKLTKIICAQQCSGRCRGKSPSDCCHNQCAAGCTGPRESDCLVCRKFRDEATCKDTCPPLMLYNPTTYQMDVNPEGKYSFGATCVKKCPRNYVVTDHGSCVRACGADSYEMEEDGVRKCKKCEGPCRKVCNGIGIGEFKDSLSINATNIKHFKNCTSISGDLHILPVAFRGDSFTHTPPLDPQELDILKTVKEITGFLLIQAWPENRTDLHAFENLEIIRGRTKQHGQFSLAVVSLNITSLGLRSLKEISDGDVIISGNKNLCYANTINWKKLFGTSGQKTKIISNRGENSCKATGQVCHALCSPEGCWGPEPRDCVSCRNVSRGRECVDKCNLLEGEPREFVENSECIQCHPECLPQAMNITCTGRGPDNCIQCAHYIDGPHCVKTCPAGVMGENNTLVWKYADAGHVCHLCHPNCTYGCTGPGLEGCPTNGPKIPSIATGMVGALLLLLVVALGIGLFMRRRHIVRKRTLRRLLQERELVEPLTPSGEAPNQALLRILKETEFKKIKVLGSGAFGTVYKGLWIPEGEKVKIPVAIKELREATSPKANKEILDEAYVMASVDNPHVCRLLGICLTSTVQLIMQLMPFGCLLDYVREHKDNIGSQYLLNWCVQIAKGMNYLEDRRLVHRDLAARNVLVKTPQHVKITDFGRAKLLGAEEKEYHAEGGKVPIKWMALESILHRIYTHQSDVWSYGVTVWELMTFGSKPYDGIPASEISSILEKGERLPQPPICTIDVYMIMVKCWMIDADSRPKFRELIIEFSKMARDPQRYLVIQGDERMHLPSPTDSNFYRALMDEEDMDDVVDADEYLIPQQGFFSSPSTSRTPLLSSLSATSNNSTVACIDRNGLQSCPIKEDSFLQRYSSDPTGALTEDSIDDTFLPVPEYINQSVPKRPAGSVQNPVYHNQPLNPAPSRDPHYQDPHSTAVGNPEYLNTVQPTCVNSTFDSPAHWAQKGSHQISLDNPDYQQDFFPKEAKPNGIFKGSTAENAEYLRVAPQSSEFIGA
Chain of Tyrosine-protein kinase Fer (Homo sapiens) (P16591 whole entry, looked up): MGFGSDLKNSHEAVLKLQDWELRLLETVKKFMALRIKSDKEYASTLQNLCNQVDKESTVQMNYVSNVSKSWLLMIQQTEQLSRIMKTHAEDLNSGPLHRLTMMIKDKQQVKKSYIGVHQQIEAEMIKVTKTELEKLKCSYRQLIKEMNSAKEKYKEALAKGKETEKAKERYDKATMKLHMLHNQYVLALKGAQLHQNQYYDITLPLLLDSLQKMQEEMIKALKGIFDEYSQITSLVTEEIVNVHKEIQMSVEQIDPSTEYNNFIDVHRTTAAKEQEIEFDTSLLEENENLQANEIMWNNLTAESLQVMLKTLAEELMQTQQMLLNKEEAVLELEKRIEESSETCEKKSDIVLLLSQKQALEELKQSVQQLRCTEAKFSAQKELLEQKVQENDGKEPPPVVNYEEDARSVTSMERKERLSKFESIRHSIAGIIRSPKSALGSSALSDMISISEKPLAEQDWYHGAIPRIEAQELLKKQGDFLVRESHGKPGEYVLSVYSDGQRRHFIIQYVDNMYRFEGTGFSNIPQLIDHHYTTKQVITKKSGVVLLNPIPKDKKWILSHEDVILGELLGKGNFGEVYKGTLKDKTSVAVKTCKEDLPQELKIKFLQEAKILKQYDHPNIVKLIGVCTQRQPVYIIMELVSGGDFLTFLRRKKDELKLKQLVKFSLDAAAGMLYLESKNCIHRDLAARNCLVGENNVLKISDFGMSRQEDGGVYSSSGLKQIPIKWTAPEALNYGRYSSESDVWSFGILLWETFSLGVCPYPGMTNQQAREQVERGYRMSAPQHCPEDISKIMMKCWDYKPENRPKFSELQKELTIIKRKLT
Chain of Epidermal growth factor receptor (Homo sapiens), P00533 [T790M] (P00533 whole entry T790M): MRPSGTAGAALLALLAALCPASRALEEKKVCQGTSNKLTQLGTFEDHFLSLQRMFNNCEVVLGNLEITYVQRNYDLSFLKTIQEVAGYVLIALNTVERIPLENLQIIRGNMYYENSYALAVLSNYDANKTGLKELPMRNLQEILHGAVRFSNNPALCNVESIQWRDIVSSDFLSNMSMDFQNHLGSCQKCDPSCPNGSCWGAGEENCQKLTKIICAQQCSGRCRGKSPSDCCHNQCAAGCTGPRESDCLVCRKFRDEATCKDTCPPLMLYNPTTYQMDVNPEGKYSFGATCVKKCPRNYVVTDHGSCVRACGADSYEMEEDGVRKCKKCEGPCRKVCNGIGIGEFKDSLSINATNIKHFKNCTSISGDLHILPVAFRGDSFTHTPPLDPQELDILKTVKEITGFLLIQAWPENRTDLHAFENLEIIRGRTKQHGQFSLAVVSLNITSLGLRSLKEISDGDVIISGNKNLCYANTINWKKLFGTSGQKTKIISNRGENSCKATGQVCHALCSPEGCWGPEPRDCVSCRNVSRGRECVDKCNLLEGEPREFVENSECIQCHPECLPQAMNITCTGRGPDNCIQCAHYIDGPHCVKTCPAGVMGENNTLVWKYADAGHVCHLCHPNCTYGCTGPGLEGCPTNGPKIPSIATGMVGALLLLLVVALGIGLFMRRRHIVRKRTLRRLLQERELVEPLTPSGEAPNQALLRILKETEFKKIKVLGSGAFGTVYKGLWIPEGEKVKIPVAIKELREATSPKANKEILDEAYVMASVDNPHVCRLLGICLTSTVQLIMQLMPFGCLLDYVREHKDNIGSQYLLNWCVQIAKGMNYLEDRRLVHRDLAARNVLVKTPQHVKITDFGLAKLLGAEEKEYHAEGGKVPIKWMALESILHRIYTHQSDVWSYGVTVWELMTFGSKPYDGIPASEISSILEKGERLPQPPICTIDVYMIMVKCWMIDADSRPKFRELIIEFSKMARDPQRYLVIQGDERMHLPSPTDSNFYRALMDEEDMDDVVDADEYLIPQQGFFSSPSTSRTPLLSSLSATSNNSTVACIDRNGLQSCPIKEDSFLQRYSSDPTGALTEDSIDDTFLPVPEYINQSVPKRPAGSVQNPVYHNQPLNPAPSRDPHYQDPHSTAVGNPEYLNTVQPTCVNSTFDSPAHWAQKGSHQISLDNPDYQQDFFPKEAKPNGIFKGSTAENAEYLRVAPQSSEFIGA

Turning to `c1ccc(Cc2nc3ccc(Nc4ncnc5ccccc45)cc3[nH]2)cc1`, the inhibition in [1] was 2.67%; in assay [2] it was 1.06%; in assay [3], -0.39%; in assay [4], 1.21%; in assay [5] it was 0.81%; in [6], 4.49%. Moreover, the inhibition amounted to 4.41% in assay [7]; 9.01% in [8]; 11.7% in [9]; 8.45% in assay [10]; 12.8% in [11]; 3.69% in [12]. Also, the inhibition in assay [13] was found to be 6.08%; in assay [14] it was 1.42%; in [15] it was 1.8%; in [16] it was 2.07%; in assay [17] it was 51.6%; in assay [18], 98.2%. The inhibition in [19] was 115%; in assay [20] it was 0.32%.

Turning to `Nc1ccc(C#Cc2cncnc2Nc2ccc(OCc3cccc(F)c3)c(Cl)c2)cc1`, the inhibition is 2.68% in assay [1]; -0.93% in [2]; 0.42% in assay [3]; 0.44% in [4]; 0.03% in assay [5]; 3.68% in assay [6]. The inhibition in [7] was found to be 3.02%; in [8], 6.49%; in assay [9], 8.04%; in assay [10], 1.34%; in assay [11] it was 6.65%; in [12] it was 3.43%. Moreover, the inhibition in assay [13] was found to be 3.54%; in assay [14], 0.47%; in assay [15], 2.45%; in assay [16], 5.63%; in [17], 10.1%; in assay [18] it was 12.9%. For the same molecule, the results for the inhibition in assay [19] and in assay [20] were 54.4% and 2.93%, respectively.

Consider `CCCN1CCCC(c2ccc(Nc3nc(Nc4cc(F)ccc4C(N)=O)c4cc[nH]c4n3)c(OC)c2)C1` (stereo not given), for which the inhibition in assay [1] is 79.3%; in [2] it was 55.5%; in assay [3], 85.6%; in assay [4] it was -1.17%; in assay [5], -1.1%; in [6], 3.86%. Further, the inhibition in [7] was 4.27%; in assay [8] it was 8.97%; in assay [9], 4.53%; in [10] it was 8.14%; in [11], 15.8%; in assay [12], 6.2%. Further, the inhibition in [13] is -1.82%; in assay [14], 2.18%; in assay [15] it was 4.67%; in [16], 2.27%; in assay [17], 3.37%; in assay [18], 36.3%. Further, the results for the inhibition in assay [19] and in assay [20] were 75% and 77.5%, respectively.

Turning to `Cc1nc(-c2ccccc2)n2nc(NCCCN3CCOCC3)ncc12`, the inhibition is 2% in assay [1]; -0.39% in assay [2]; 3.29% in [3]; 0.3% in assay [4]; -0.95% in assay [5]; 3.7% in assay [6]. The inhibition is 4.01% in assay [7]; 5.25% in [8]; 8.81% in [9]; -0.43% in assay [10]; 7.29% in [11]; 2.93% in assay [12]. Besides, the inhibition in assay [13] came to 3.76%; in assay [14], 1.32%; in assay [15], 4.69%; in assay [16], 1.95%; in assay [17], 5.51%; in assay [18], 5.53%. Also, the inhibition in assay [19] amounted to 11.3%; in [20], 1.34%.

Source of the values: ChEMBL document CHEMBL1961873, “Compounds: GSK PKIS; Assays: Nanosyn kinase panel” (2012).
